Results from PubChem BioAssay AID449762 (Southern Research Specialized Biocontainment Screening …, 2010).
Hit rate of the full screen: of about 330,000 compounds, about 1,900 (0.58%) were called active. About 4% were inconclusive and are not listed. A selection follows. Entries with a potency or affinity are not part of this list. A number with no mark means an inactive call. Cut-off read from the data, not from the text of the source: inconclusive = inhibition above about 70% without an active follow-up result; inactive = below that.

Assay: M. tuberculosis growth inhibition, HTS (AID 449762);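 note: bacterial growth assessed after seven days of incubation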
Conditions: M. tuberculosis H37Rv growth inhibition, 7H9 media; at 25 µM; active compounds read high

Compared with `CC(=O)c1ccc(OCC(=O)Nc2cccc(S(=O)(=O)N3CCCC3)c2)cc1`, `CCc1nnc(NC(=O)c2ccc(S(=O)(=O)N3CCCC3)cc2)s1` is higher in inhibition: -6.55% for the first, -0.36% for the second.

First: COc1cc(NC(=O)c2cccs2)c(C(=O)OCC(=O)NCc2ccccc2)cc1OC
Second: O=C(COC(=O)c1cccs1)NCc1ccco1
The inhibition of the first is higher: -0.2% for the first, -0.65% for the second.

Going from `COc1ccc(COC(=O)c2ccc3c(=O)n4c(nc3c2)CCC4)cc1F` to `COc1cccc(CN(C)C(=O)c2ccc3c(=O)n4c(nc3c2)CCC4)c1OC`, the inhibition falls from 3.8% to 1.09%.

Going from `C[C@H](NC(=O)C1CCN(S(=O)(=O)c2ccccc2)CC1)C(=O)NCc1ccc(Cl)cc1Cl` to `COc1ccc(NC(=O)C(C)NS(=O)(=O)c2ccccc2)cc1Cl` (stereo not given), the inhibition falls from -1.33% to -8.72%.

Going from `O/C(=C\Sc1nnc(Cc2ccccc2)o1)c1ccc(Br)cc1` to `O/C(=C\Sc1nnc(Cc2ccccc2)o1)c1ccc(F)cc1`, the inhibition falls from 8.01% to 7.63%.

Compared with `CCC(C)(C)NC(=O)C(c1ccncc1)N(C(=O)c1sc(C)nc1C)c1ccc(C)cc1` (stereo not given), `Cc1ccc(NCc2nc(SCC(=O)Nc3ccccc3)n[nH]2)cc1` is lower in inhibition: 3.84% for the first, -2.62% for the second.

First: COc1cc(/C=N\NC(=O)c2ccc(Cl)cc2)ccc1Oc1ccc([N+](=O)[O-])cn1
Second: COc1cc(/C=N\Nc2nncn2N)ccc1OC(C)=O
The inhibition of the first is lower: -6.52% for the first, -2.67% for the second.

Compared with `Cc1cccc(-n2c(N)c(-c3nc4ccccc4n3C)c3nc4ccccc4nc32)c1`, `Cc1nc2ccccc2n1CCc1ccccc1` is lower in inhibition: 1.57% for the first, -2.95% for the second.

Compared with `CNC(=O)CS(=O)(=O)CC(=O)Nc1cc(OC(C)C)c(Cl)cc1Cl`, `COc1ccc(NC(=O)C(C)NS(=O)(=O)c2ccc(NC(C)=O)cc2)cc1Cl` (stereo not given) is higher in inhibition: -5.55% for the first, -1.73% for the second.

First: O=C(OC(C(=O)Nc1ccc(Cl)c(C(F)(F)F)c1)c1ccccc1)C1=COCCO1 (stereo not given)
Second: O=C(c1cccc(Cl)c1)c1nn(-c2ccccc2)c(=O)cc1C(F)(F)F
The inhibition of the first is higher: 45.5% for the first, -1.58% for the second.

First: O=C(Cc1ccccc1)Nc1nccs1
Second: COC(=O)CCC(=O)Nc1nccs1
The inhibition of the first is lower: -6.19% for the first, 5.49% for the second.

Compared with `CCn1c(SCC(=O)Nc2nc(C)c(C)s2)nnc1-c1cccnc1`, `Cc1cc(=O)oc(C)c1C(=O)NCc1cccnc1` is lower in inhibition: -1.86% for the first, -7.02% for the second.

First: CC1=NC(C(F)(F)F)(C(F)(F)F)C(C#N)=C(C)N1
Second: COc1ccc(N2C(=O)NC(NS(=O)(=O)c3ccccc3)(C(F)(F)F)C2=O)cc1 (stereo not given)
The inhibition of the first is higher: -4.27% for the first, -5.61% for the second.

First: C=CCn1cccc(C(=O)Nc2ccc(SC)cc2)c1=O
Second: O=C(Nc1ccc(OCc2ccccc2)cc1)c1ccccc1
The inhibition of the first is higher: -0.65% for the first, -2.87% for the second.

Going from `O=C(c1ccccc1)c1nn(-c2ccccc2)c(=O)cc1C(F)(F)F` to `CC(=O)N(C(C)=O)c1c(C#N)c(C)n(-c2ccccc2)c1C(=O)c1ccccc1`, the inhibition falls from 13.9% to -0.27%.

First: CCCCNC(=O)c1c(C)cc(=O)oc1C
Second: Cc1ccc(S(=O)(=O)Cc2ccc(C(=O)NCCCN3CCN(C)CC3)o2)cc1
The inhibition of the first is higher: -6.73% for the first, -20.7% for the second.

Going from `Clc1cccc(Cl)c1C1Nc2cccc3cccc(c23)N1` to `Oc1ccccc1C1Nc2cccc3cccc(c23)N1`, the inhibition falls from 14.4% to 6.02%.

Going from `O=C(CSc1nnnn1-c1ccc(F)cc1F)Nc1ccccc1F` to `COc1ccccc1NC(=O)CSCc1cc(=O)n2ccsc2n1`, the inhibition rises from -0.25% to 3.56%.

First: CC(=O)NC1=NN(C(C)=O)C(c2ccc(F)cc2)S1 (stereo not given)
Second: COc1ccc(N/C(N)=N/c2nc(C)cc(=O)[nH]2)cc1
The inhibition of the first is lower: -2.18% for the first, 4.61% for the second.

Going from `Cc1onc(-c2ccccc2)c1C(=O)NCc1cccnc1` to `CCCC(=O)c1ccc(-c2ccccc2)cc1`, the inhibition rises from -1.76% to 1.42%.

Compared with `COc1ccc(-c2cc(C(=O)N/N=C(\C)c3cccnc3)c3cc(C)ccc3n2)cc1OC`, `COc1ccc(CCN=C(N)NS(=O)(=O)c2ccc(C)cc2)cc1OC` is higher in inhibition: -3% for the first, -1.62% for the second.

Going from `O=C(CSc1cccc[n+]1[O-])N1CCCCCC1` to `O=C(O)CSc1cccc[n+]1[O-]`, the inhibition rises from -7.02% to -0.1%.

First: CN(C(=O)CSc1cccc[n+]1[O-])c1ccccc1
Second: [O-][n+]1ccccc1SCc1ccccc1
The inhibition of the first is lower: -7.05% for the first, -3.14% for the second.

Going from `CN(C(=O)CS(=O)(=O)c1cn(CC(=O)N2CCCCC2)c2ccccc12)c1ccccc1` to `O=C(CS(=O)(=O)c1cn(CC(=O)N2CCCC2)c2ccccc12)Nc1ccccc1F`, the inhibition rises from -2.32% to 2.67%.

Compared with `O=C(O)C1(P(=O)(c2ccccc2)c2ccccc2)CCCC1`, `O=c1/c(=C\c2ccc(O)cc2)sc2nc(-c3ccccc3)c(-c3ccccc3)n12` is lower in inhibition: 0.37% for the first, -4.61% for the second.

Going from `CN(C)CCCNC(=S)N(CCCO)Cc1cc2cc3c(cc2[nH]c1=O)OCO3` to `Cc1ccc(C)c(N2C(=O)CC(N3CCN(Cc4ccc5c(c4)OCO5)CC3)C2=O)c1` (stereo not given), the inhibition falls from 4.05% to -6.64%.

Compared with `COc1ccc(C(CCN2CCN(c3ccccc3)CC2)c2c(OC)cc(OC)c3c(-c4ccccc4)cc(=O)oc23)cc1` (stereo not given), `COc1cc(C(CCN2CCCC2)c2c(OC)cc(OC)c3c(-c4ccccc4)cc(=O)oc23)cc(OC)c1OC` (stereo not given) is higher in inhibition: -5.41% for the first, 56.2% for the second.

Compared with `CNC(=O)COC(=O)c1cc(=O)[nH]c2ccccc12`, `C/C(CC(=O)Nc1ccccn1)=N\NC(=O)c1ccccc1O` is higher in inhibition: -5.4% for the first, -3.57% for the second.

First: Cc1c2cnn(CC(=O)Nc3cccc(C(F)(F)F)c3)c(=O)c2c(C)n1Cc1ccccc1F
Second: O=C(Nc1ccc2oc(-c3cccc4ccccc34)nc2c1)c1ncn[nH]1
The inhibition of the first is lower: -1.26% for the first, 9.87% for the second.

Going from `O=C(CN1CCOc2ccccc21)N1CCCC1` to `O=C(CN1C(=O)COc2ccccc21)N1CCCC1`, the inhibition rises from -8.18% to -0.99%.

First: CC(C)c1ccc(NC2CCCN(C(=O)CCN3CCOCC3)C2)cc1 (stereo not given)
Second: Cc1ccc(C(C)C)c(OCC(O)CNC2CCCC2)c1 (stereo not given)
The inhibition of the first is lower: 7.93% for the first, 9.04% for the second.

First: O=C(Nc1nc(-c2cc(Cl)sc2Cl)cs1)c1ccc(Br)s1
Second: O=C(Nc1nc(-c2cc(Cl)sc2Cl)cs1)c1ccccc1
The inhibition of the first is higher: 1.67% for the first, -8.95% for the second.

Compared with `CCC1CCCCN1C(=O)c1noc(C(C)C)c1[N+](=O)[O-]` (stereo not given), `COC(=O)C1CCN(c2nc3ccccc3nc2C(C#N)C(=O)OCC(C)C)CC1` (stereo not given) is lower in inhibition: 3.49% for the first, -4.17% for the second.

Going from `CC12CC3(C)CC(C)(C1)CC(C(N)=O)(C2)C3` to `CCOC(=O)c1nc2sc3c(c2c(=O)[nH]1)CCCC3`, the inhibition rises from -0.48% to 2.32%.

Compared with `CCN(CCNCC(O)COCc1ccc(Cl)cc1)c1cccc(C)c1` (stereo not given), `COc1ccc(-c2csc(NC(CO)c3nc4ccccc4n3Cc3ccc(C)cc3)n2)cc1` (stereo not given) is lower in inhibition: 57% for the first, 25.6% for the second.

First: O=C(Cn1c2ccc(F)cc2c2nc3n(c(=O)c21)CCS3)N1CCCC1
Second: Cc1ccc2nc(NC(=O)CN3C(=O)NC4(CCCCC4)C3=O)sc2c1
The inhibition of the first is lower: -4.92% for the first, 5.87% for the second.

First: CCN(CC)S(=O)(=O)c1cccc(-c2csc(C)n2)c1
Second: Cc1cccc(N(C)S(=O)(=O)c2c(C)noc2C)c1
The inhibition of the first is lower: -1.32% for the first, 2.4% for the second.

Compared with `COc1ccc(/C=N/Nc2nnc(C)n2N)cc1OC`, `CCOc1ccccc1/C=N/Nc1ccc(Cl)nn1` is lower in inhibition: 54.6% for the first, 13.2% for the second.

First: Cc1cccc(C)c1-n1nnnc1SCSc1nnnn1-c1c(C)cccc1C
Second: Cc1ccccc1C1c2[nH]c3ccccc3c2CCN1C(=O)c1ccc(=O)n(C)n1 (stereo not given)
The inhibition of the first is lower: -0.17% for the first, 53.9% for the second.

First: CCOC(=O)C1=C(C)N=c2s/c(=C\c3ccc(OCC(=O)O)cc3)c(=O)n2C1c1ccccc1 (stereo not given)
Second: Cc1cc(=O)oc2ccc(OCC(=O)N3CCc4ccccc43)cc12
The inhibition of the first is higher: -2.68% for the first, -7.76% for the second.

Going from `COc1cccc(CN(C)C(=O)/C=C/c2ccc(S(=O)(=O)N3CCCCCC3)cc2)c1` to `COc1ccccc1NS(=O)(=O)c1cccc(NC(=O)C2CC2)c1`, the inhibition falls from 4.38% to -4.5%.

Compared with `Cc1cc(=O)[nH]c(N=N/C(=N/Nc2ccccc2C)c2ccccc2)n1`, `COc1cc(N/C=C(\C(C)=O)c2ccccc2)cc(OC)c1` is lower in inhibition: 68.7% for the first, 4.79% for the second.

First: Oc1ccc(/C=N/Nc2ccc(Cl)nn2)c(O)c1O
Second: O=C(Nc1ccc2oc(-c3ccc(Cl)c(Cl)c3)nc2c1)c1ncn[nH]1
The inhibition of the first is lower: -6.06% for the first, 50.6% for the second.

Going from `C/C(=N\NC(N)=O)c1ccc(Cl)s1` to `C/C(=N\NC(=S)NCc1ccccc1)c1ccc(Cl)s1`, the inhibition rises from -8.77% to -0.65%.

First: COc1ccccc1NS(=O)(=O)c1cc(C(=O)NCCC(C)C)ccc1F
Second: COc1cc(OC)c(C#N)c(S(=O)(=O)Cc2ccccc2)c1
The inhibition of the first is higher: 16.6% for the first, -8.56% for the second.

Going from `CC(C)CCOCc1nc2sc3c(c2c(=O)[nH]1)CCC(C)C3` (stereo not given) to `CCc1ccc(C2c3[nH]c4ccccc4c3CCN2C(=O)c2cc[n+]([O-])cc2)cc1` (stereo not given), the inhibition rises from -5.2% to -3.85%.

Compared with `O=[N+]([O-])c1ccc(OS(=O)(=O)Cc2ccccc2)cc1`, `Cc1c(C(c2ccc(F)cc2)c2c(C)n(C)n(-c3ccccc3)c2=O)c(=O)n(-c2ccccc2)n1C` is higher in inhibition: 4.45% for the first, 5.49% for the second.

Work on `OCCOCCn1c(C(CO)Nc2nc(-c3ccc(F)cc3)cs2)nc2ccccc21` (stereo not given) yielded an inhibition of 6.37%.
